25 compounds from PubChem BioAssay (Tox21) can be followed below.

The nature of assay [1]: qHTS RealTime-Glo MT Cell Viability Assay in HepG2 cells - 40 hour (AID 1224870). Further: nearly all actives have a fitted effect of over 50% in size. Further: potency means the concentration at half of the fitted maximal effect. The gist of the method: (§1)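 HepG2 cells mixed with RealTime-Glo MT reagents (NanoLuc plus cell-permeant prosubstrate) were seeded at 600 cells/well, incubated 5 h at 37 C/5% CO2, then pinned with compounds in DMSO; nonlytic luminescence tracked viability during 40 h treatment.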
Background: In qHTS, concentration-response curves come from the screen itself.

Assay [2] can be described thus: A CellTox Green Cytotoxicity Assay to monitor cytotoxicity in HEK293 cells - 40 hour (AID 1224871). Further: nearly all actives have a fitted effect of over 45% in size. Further: potency means the concentration at half of the fitted maximal effect. The gist of the method:
(§2)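 Cytotoxicity was tracked continuously in HEK293 cells by a DNA-binding dye excluded from viable cells. Compounds were transferred in DMSO 5 h after seeding; fluorescence was recorded at intervals up to 40 h.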

Assay [3] in a line: qHTS RealTime-Glo MT Cell Viability Assay in HEK293 cells - 16 hour (AID 1224872). Further: nearly all actives have a fitted effect of over 50% in size. Further: potency means the concentration at half of the fitted maximal effect. The gist of the method: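 Reads taken at 0, 8, 16, 24, 32 and 40 h from the same wells. HEK293 cells (600/well) carried RealTime-Glo reagents from seeding, with compound added after a 5 h settle at 37 C.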
Assay [4] is described as follows: qHTS RealTime-Glo MT Cell Viability Assay in HepG2 cells - 8 hour (AID 1224873). Further: nearly all actives have a fitted effect of over 55% in size. Further: potency means the concentration at half of the fitted maximal effect. The method in brief: as §1
The nature of assay [5]: qHTS RealTime-Glo MT Cell Viability Assay in HEK293 cells - 40 hour (AID 1224874). Further: nearly all actives have a fitted effect of over 50% in size. Further: potency means the concentration at half of the fitted maximal effect. Particulars: RealTime-Glo luminescence; max response: hits give low values. The method in brief:
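Nonlytic bioluminescent viability monitoring. HEK293 at 600 cells/well with reagent; 5 h settle; compound transfer by pintool; plates held at 37 C and read at set time points.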

Assay [6] is described as follows: A CellTox Green Cytotoxicity Assay to monitor cytotoxicity in HEK293 cells - 24 hour (AID 1224875). Further: series mostly up to about 77 µM; nearly all actives have a fitted effect of over 45% in size. The gist of the method:
as §2

A short description of assay [7]: A CellTox Green Cytotoxicity Assay to monitor cytotoxicity in HepG2 cells - 16 hour (AID 1224876). Further: nearly all actives have a fitted effect of over 45% in size. Further: potency means the concentration at half of the fitted maximal effect. The gist of the method:
(§3)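 Real-time, homogeneous cytotoxicity readout: dead-cell DNA staining by CellTox Green in HepG2 monolayers, fluorescence measured at timed intervals up to 40 h of continuous compound exposure.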

Assay [8] can be described thus: A CellTox Green Cytotoxicity Assay to monitor cytotoxicity in HepG2 cells - 24 hour (AID 1224878). Further: nearly all actives have a fitted effect of over 45% in size. Further: potency means the concentration at half of the fitted maximal effect. The method in brief:
as §3

Assay [9] in a line: A CellTox Green Cytotoxicity Assay to monitor cytotoxicity in HepG2 cells - 40 hour (AID 1224879). Further: nearly all actives have a fitted effect of over 40% in size. Further: potency means the concentration at half of the fitted maximal effect. The gist of the method: as §3
A short description of assay [10]: qHTS RealTime-Glo MT Cell Viability Assay in HepG2 cells - 32 hour (AID 1224877). Further: nearly all actives have a fitted effect of over 55% in size. Further: potency means the concentration at half of the fitted maximal effect. The method in brief:
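HepG2 suspension premixed with RealTime-Glo reagents is plated at 600 cells per well and left 5 h at 37 C/5% CO2. Compounds in DMSO then go in, and bioluminescence reflecting viable cell number is recorded over 40 h.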

SMILES strings stand for the structures. Results filed as inconclusive are left out. Unmarked numbers belong to inactive results. Active and inactive are the calls of the source. The call rests on the fitted dose curve; in most records, active means well fitted curve in the direction sought with a large enough effect in the repeat runs; inconclusive means weak or mixed curves; inactive means no such curve, though single readings can be large; an effect the other way counts as inactive or inconclusive.
On the % scale 0 is the no-effect control and ±100 the full control effect.

For `COc1ccc(CCN(C)CCCN2CCc3cc(OC)c(OC)cc3CC2=O)cc1OC`, the Potency result in assay [1], in assay [2], in assay [3], in assay [4], in assay [6] and in assay [7] was “inactive” each time. The Potency entry in [8] and in [9] was “inactive” throughout. The max response in assay [5] is 9.42%.

Turning to `O=[N+]([O-])c1ccc2ncccc2c1`, the Potency entry in [1], in assay [2], in [3], in assay [4], in assay [6] and in [7] was “inactive” throughout. Further, the Potency result in assay [10], in assay [8] and in assay [9] was “inactive” in each case. Further, in [5], the max response is 2.13%.

Take `CCC(CO)(CO)[N+](=O)[O-]`: the Potency entry in [1], in [2], in [3], in assay [4], in assay [6] and in [10] was “inactive” in each case. Moreover, in [5], the max response is 1.66%.

As to `CCN(Cc1cccc(S(=O)(=O)O)c1)c1ccc(C(=C2C=CC(=[N+](CC)Cc3cccc(S(=O)(=O)O)c3)C=C2)c2ccc(O)cc2S(=O)(=O)[O-])cc1`, the Potency result in assay [1], in assay [2], in assay [3], in assay [4], in [6] and in assay [7] was “inactive” in each case. Besides, the Potency result in assay [10], in assay [8] and in assay [9] was “inactive” throughout. In addition, the max response in [5] is 8.88%.

For `Cc1ccc(Cl)cc1N`, the Potency entry in [1], in [2], in [3], in [4], in assay [6] and in assay [10] was “inactive” throughout. In addition, the Potency result in assay [8] and in assay [9] was “inactive” throughout. Further, in [5], the max response is 4.39%.

With `Cc1cn([C@H]2C[C@H](F)[C@@H](CO)O2)c(=O)[nH]c1=O`, the Potency result in assay [1], in assay [2], in [3], in assay [4], in assay [6] and in [7] was “inactive” each time. For the same compound, the Potency result in assay [10] and in assay [9] was “inactive” in each case. The max response in assay [5] is 16.7%.

`CC(=O)OCCC1CCCCC1`: the Potency entry in assay [1], in assay [2], in [3], in assay [4], in [6] and in assay [10] was “inactive” each time. Besides, the max response in [5] was 6.39%.

In the case of `CC1CCCO1` (stereo not given), the Potency result in assay [1], in assay [2], in [3], in assay [4], in [6] and in [7] was “inactive” in each case. Moreover, the Potency result in assay [10] and in [9] was “inactive” throughout.

For the compound `COc1ccc(C(=O)NCc2ccc(OCCN(C)C)cc2)cc1OC`, the Potency entry in [1], in [2], in assay [3], in assay [4], in [6] and in [7] was “inactive” in each case. Further, the Potency result in assay [10], in assay [8] and in assay [9] was “inactive” each time.

`Nc1ccc(S(=O)(=O)NCc2ccccc2)cc1`: the Potency entry in [1], in assay [2], in [3], in assay [4], in assay [6] and in assay [7] was “inactive” in each case. Further, the Potency result in assay [10] and in assay [9] was “inactive” each time.

Take `CC(=O)c1ccc[nH]1`: the Potency entry in assay [1], in assay [2], in assay [3], in assay [4], in [7] and in assay [10] was “inactive” throughout. Further, the Potency entry in assay [8] and in assay [9] was “inactive” throughout. Also, the max response in [5] was -0.568%.

For the compound `CC[C@H]1OC(=O)[C@H](C)[C@@H](O[C@H]2C[C@@](C)(OC)[C@@H](O)[C@H](C)O2)[C@H](C)[C@@H](O[C@@H]2O[C@H](C)C[C@H](N(C)C)[C@H]2O)[C@](C)(O)C[C@@H](C)CN(C)[C@H](C)[C@@H](O)[C@]1(C)O`, the Potency result in assay [1], in [2], in [3], in assay [4], in [6] and in assay [7] was “inactive” throughout. In addition, the Potency entry in assay [10] and in [8] was “inactive” each time.

For the compound `O=P(O)(O)Oc1ccccc1`, the Potency result in assay [1], in assay [2], in assay [3], in assay [4], in [6] and in assay [7] was “inactive” throughout. The Potency entry in assay [10], in assay [8] and in assay [9] was “inactive” each time.

On to `O=C(O)CNC(=O)c1ccccc1I`, for which the Potency entry in [1], in assay [2], in assay [3], in [4], in assay [7] and in [10] was “inactive” throughout. The Potency entry in assay [8] and in assay [9] was “inactive” in each case. Also, the max response in [5] is 6.48%.

Turning to `CCCCCCCCCCCCCC(=O)OCC(O)CO` (stereo not given), the Potency result in assay [1], in assay [2], in assay [3], in assay [4], in [8] and in assay [9] was “inactive” in each case. In assay [5], the max response is -0.733%.

With `O[C@@H](CNC[C@H](O)[C@H]1CCc2cc(F)ccc2O1)[C@@H]1CCc2cc(F)ccc2O1`, the Potency is 15.1 µM (active) in assay [1]; 26.8 µM (active) in assay [2]; 19 µM (active) in [3]; 21.3 µM (active) in [4]; 19 µM (active) in assay [5]; 16.9 µM (active) in [7]. In addition, the figures for the Potency in [10], in assay [8] and in [9] were 15.1 µM (active), 10.7 µM (active) and 10.7 µM (active), respectively.

For the compound `CC(C)(C)CCCCCCOC(=O)c1ccccc1C(=O)OCCCCCCC(C)(C)C`, the Potency entry in assay [1], in assay [2], in assay [3], in [4], in assay [7] and in assay [10] was “inactive” in each case. The Potency result in assay [8] and in [9] was “inactive” in each case. The max response in assay [5] is 7.13%.

On to `COc1ccc(-c2cc(=S)ss2)cc1`, for which the Potency result in assay [1], in assay [2], in assay [3], in assay [4], in assay [6] and in assay [7] was “inactive” throughout. Also, the Potency result in assay [10], in [8] and in assay [9] was “inactive” in each case.

`O=S(=O)(Cl)c1c(Cl)cccc1Cl`: the Potency result in [1], in [2], in assay [3], in assay [4], in [6] and in [7] was “inactive” in each case. Besides, the Potency result in assay [10] and in assay [9] was “inactive” throughout.

Consider `CC(O)Cn1cnc2c1c(=O)n(C)c(=O)n2C` (stereo not given), for which the Potency result in assay [1], in assay [2], in assay [3], in assay [4], in [7] and in assay [10] was “inactive” each time. Moreover, the Potency entry in assay [8] and in assay [9] was “inactive” throughout. Moreover, the max response in assay [5] is 5.1%.

As for `O=C(O)/C=C/c1ccc(O)c(O)c1`, the Potency entry in assay [1], in [2], in [3], in [4], in [6] and in assay [7] was “inactive” in each case. Further, the Potency entry in assay [10] and in assay [9] was “inactive” in each case.

As for `CC(C)C(=O)OCCOc1ccccc1`, the Potency result in assay [1], in [2], in assay [3], in assay [4], in assay [6] and in [7] was “inactive” each time. For the same compound, the Potency result in assay [10], in assay [8] and in assay [9] was “inactive” throughout.

Regarding `O=C(NC(Cc1cc(=O)[nH]c2ccccc12)C(=O)O)c1ccc(Cl)cc1` (stereo not given), the Potency entry in assay [1], in [2], in [3], in assay [4], in assay [7] and in assay [10] was “inactive” in each case. Also, the Potency result in assay [8] and in assay [9] was “inactive” throughout. Moreover, the max response in [5] was 3.38%.

As to `ClC1=C(Cl)C1(Cl)Cl`, the Potency entry in [1], in assay [2], in [3], in assay [4], in assay [6] and in [7] was “inactive” in each case. Also, the Potency entry in assay [10], in [8] and in assay [9] was “inactive” each time.

On to `Cc1ccc(N(CC2=NCCN2)c2cccc(O)c2)cc1`, for which the Potency entry in assay [1], in [2], in assay [3], in [4], in assay [7] and in [10] was “inactive” in each case. The Potency entry in [9] was “inactive”. In addition, the max response in [5] is -23.3%.
